Molecules are shown by their SMILES. Results filed as inconclusive are left out. Active and inactive are the calls of the source. The call rests on the fitted dose curve; in most records, active means well fitted inhibition curve with a large enough effect; inconclusive means small, poorly fitted or top-dose-only effect; inactive means flat fitted curve, though single readings scatter.
Potency means the concentration at half of the fitted maximal effect.

One test deals with ATS189. Nature of the test: qHTS profiling for inhibitors of Plasmodium falciparum proliferation (AID 504749). Further: nearly all actives have a fitted effect of over 60% in size.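 On activity, negative = inhibition: 0% = DMSO vehicle and full inhibition = artemisinin control.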 The settings on record: P. falciparum in erythrocytes, SYBR Green DNA, 72 h; series mostly up to 28.7 µM; activity, negative = inhibition: at the top concentration. The method in brief:
(§1)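 Quantitative HTS: compounds pinned into medium, infected erythrocytes added (0.3% parasitemia, 2.5% hematocrit), 72 h culture at 37 C under 5% CO2. Saponin/Triton lysis with SYBR Green I, overnight RT, then fluorescence read.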
Background: Quantitative high-throughput screening tests each substance at several concentrations.
`CCOc1ccc2nc(S(N)(=O)=O)sc2c1`: the “activity, negative = inhibition” value was 4.34% (inactive).

Turning to `O=C(O)/C=C/C(O)c1ccc(Cl)cc1` (configuration not stated), the “activity, negative = inhibition” value is 3.99% (inactive).

For `Oc1c(Br)cc(Br)c2cccnc12`, the “activity, negative = inhibition” value is -0.928% (inactive).

Consider `Cc1ccc(C(=O)c2ccc(CC(=O)O)n2C)cc1`, for which the “activity, negative = inhibition” value was 1.22% [at 12.8 µM] (inactive).

`O=C(CCN1CCN(CCO)CC1)N1c2ccccc2Sc2ccc(C(F)(F)F)cc21`: the Potency was 11.2 µM (active).

On to `Cc1cc(O)c2ccccc2c1O`, for which the “activity, negative = inhibition” value was -0.234% (inactive).

Consider `COc1ccc(-c2cc(=S)ss2)cc1`, for which the “activity, negative = inhibition” value was -23.3% (inactive).

As to `CN1[C@@H]2CC[C@H]1CC(OC(=O)C(CO)c1ccccc1)C2` (some centres not stated), the “activity, negative = inhibition” value is 3.18% (inactive).

In the case of `CCCSc1ccc2nc(NC(=O)OC)[nH]c2c1`, the “activity, negative = inhibition” value was -15.1% [at 12.8 µM] (inactive).

`O=C(O)[C@H](CC(=O)N1C[C@H]2CCCC[C@H]2C1)Cc1ccccc1`: the “activity, negative = inhibition” value was 4.23% (inactive).

For `C=C(Nc1ccc(OCC)cc1)Nc1ccc(OCC)cc1`, the Potency result is “inactive”.

`CC(=O)[C@]1(O)Cc2c(O)c3c(c(O)c2[C@@H](O[C@H]2C[C@H](N)[C@H](O)[C@H](C)O2)C1)C(=O)c1c(O)cccc1C3=O`: the Potency is 10 µM (active).

For the next test, the system named is ATS95. The description is as above. The conditions noted are these: P. falciparum in erythrocytes, SYBR Green DNA, 72 h; series mostly up to 28.7 µM; activity, negative = inhibition: at the top concentration. In a few lines: as §1
Consider `O=C(OCc1ccccc1)c1ccccc1`, for which the “activity, negative = inhibition” value was -1.8% (inactive).

In the case of `Nc1ccc(C(=O)O)c(O)c1`, the “activity, negative = inhibition” value was -1% (inactive).

Turning to `O=C(/C=C/c1ccccc1)NCCO`, the “activity, negative = inhibition” value was 6.85% (inactive).

As to `O=C1CN(/N=C/c2ccc(-c3ccc([N+](=O)[O-])cc3)o2)C(=O)N1`, the “activity, negative = inhibition” value is -0.193% (inactive).

Take `CCCCCCCCCCCCCCCCCC(=O)O`: the “activity, negative = inhibition” value is 7.7% (inactive).

Consider `O=C(O)c1cc(O)c(O)c(O)c1`, for which the “activity, negative = inhibition” value was -21.2% (inactive).

As to `CCOC(=O)c1ccccc1O`, the “activity, negative = inhibition” value is 4.18% (inactive).

Regarding `COc1cc(/C=C/C(=O)N2CCN(CC(=O)N3CCCC3)CC2)cc(OC)c1OC`, the “activity, negative = inhibition” value was -4.1% (inactive).

Take `Nc1cc(-c2ccncc2)c[nH]c1=O`: the “activity, negative = inhibition” value is 0.0641% (inactive).

In the case of `O=C(O)c1ccccc1Nc1cccc(C(F)(F)F)c1`, the “activity, negative = inhibition” value was -3.22% (inactive).

`c1ccc2sc(SN3CCOCC3)nc2c1`: the “activity, negative = inhibition” value is -16.9% (inactive).

On to `Cc1nc2ccccc2n1Cc1ccc(Cl)cc1`, for which the “activity, negative = inhibition” value was -19.8% (inactive).

In the case of `Clc1ccccc1-c1nc(-c2ccncc2)no1`, the “activity, negative = inhibition” value is 1.73% (inactive).

On to `CN1[C@@H]2CC[C@H]1CC(OC(c1ccccc1)c1ccccc1)C2` (some centres not stated), for which the Potency is 12.6 µM (active).

As to `O=C(O)/C=C/C(O)c1ccc(Cl)cc1` (configuration not stated), the “activity, negative = inhibition” value was -0.981% (inactive).

Take `Oc1c(Br)cc(Br)c2cccnc12`: the “activity, negative = inhibition” value is -11.6% (inactive).

With `Cc1ccc(C(=O)c2ccc(CC(=O)O)n2C)cc1`, the “activity, negative = inhibition” value was 3.85% [at 12.8 µM] (inactive).

On to `O=C(CCN1CCN(CCO)CC1)N1c2ccccc2Sc2ccc(C(F)(F)F)cc21`, for which the “activity, negative = inhibition” value is -23.6% (inactive).

For `Cc1cc(O)c2ccccc2c1O`, the “activity, negative = inhibition” value is 2.19% (inactive).

As for `COc1ccc(-c2cc(=S)ss2)cc1`, the “activity, negative = inhibition” value was -9.29% (inactive).

In the case of `CN1[C@@H]2CC[C@H]1CC(OC(=O)C(CO)c1ccccc1)C2` (some centres not stated), the “activity, negative = inhibition” value is 0.0642% (inactive).

With `CCCSc1ccc2nc(NC(=O)OC)[nH]c2c1`, the “activity, negative = inhibition” value was -1% [at 12.8 µM] (inactive).

For `O=C(O)[C@H](CC(=O)N1C[C@H]2CCCC[C@H]2C1)Cc1ccccc1`, the “activity, negative = inhibition” value was -7.66% (inactive).

`C=C(Nc1ccc(OCC)cc1)Nc1ccc(OCC)cc1`: the Potency result is “inactive”.

`CC(=O)[C@]1(O)Cc2c(O)c3c(c(O)c2[C@@H](O[C@H]2C[C@H](N)[C@H](O)[C@H](C)O2)C1)C(=O)c1c(O)cccc1C3=O`: the Potency was 7.08 µM (active).

For the origin of these results see PubChem BioAssay (NCATS).
